We go through ten compounds from PubChem BioAssay.

A short description of assay [1]: inhibitors of TNFa-induced NFkB p65 translocation, primary screen, imaging, HUVEC, MLSMR starter and 10KST1 sets (AID 438;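 active = inhibition above 20% together with a positive visual image hit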;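 note: compound added about 3h40 before a 20 min TNFalpha stimulation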;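 for inhibition: signal is the nuclear over cytoplasmic p65 intensity ratio per well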). The following applies: HUVEC TNFa-induced p65 nuclear translocation; cell count: measured here: nuclei count (cytotoxicity indicator), at 2.08 µM; inhibition: at 2 µM, stronger effect = higher value, 0% TNFa-plus-vehicle, 100% no-TNFa wells.
A short description of assay [2]: reduction of polyQ htt aggregates in cells – imaging, exon1htt(103Q)mCFP cells, high-content imaging, primary screen (AID 483;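 active = visual image review flags a hit and inhibition of aggregation exceeds 20%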;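 note: compound exposure lasted 3 days before fixation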;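 for nuclei count: percent of the per-plate median nuclei count of sample wells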). The following applies: exon1htt(103Q)mCFP cell line, aggregate imaging, at 2 µM; inhibition of aggregation: stronger effect = higher value; nuclei count: measured here: cell count, toxicity.
The nature of assay [3]: endothelial E-selectin expression blockers – imaging, HUVEC, immunofluorescence, MLSMR starter and 10KST1 sets, primary screen (AID 487;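 active = visually confirmed hit in the image check and inhibition above 20%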;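 for inhibition: signal is fraction of cell area covered by stained E-selectin grains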;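 for nuclei count: 100% = median nuclei count of all wells on the same plate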). The following applies: HUVEC TNFalpha-induced E-selectin immunofluorescence imaging, at 2 µM; inhibition: stronger effect = higher value; nuclei count: measured here: cell number, toxicity.
Assay [4] can be described thus: Primary imaging screen for DUSP6 inhibitors that restore phospho-Erk in transfected HeLa cells, chemical complementation (AID 609;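 active = compounds giving at least 50% inhibition in the cell-based MKP-3 phosphatase rescue imaging test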;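 for inhibition: phospho-Erk level distribution per well compared with pooled transfected vehicle control wells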). The following applies: HeLa MKP-3 transfected, phospho-Erk imaging KS statistic, at 10 µM, cells stimulated with TPA for 15 min.
In assay [5] the target is Dual specificity protein phosphatase 6 (Homo sapiens) (UniProt Q16828). The assay is described as above. The following applies: HeLa MKP-3 transfected, phospho-Erk imaging KS statistic; at 10 µM; stronger effect = higher value; cells stimulated with TPA for 15 min.
Chain of Dual specificity protein phosphatase 6 (Homo sapiens) (Q16828 whole entry, looked up): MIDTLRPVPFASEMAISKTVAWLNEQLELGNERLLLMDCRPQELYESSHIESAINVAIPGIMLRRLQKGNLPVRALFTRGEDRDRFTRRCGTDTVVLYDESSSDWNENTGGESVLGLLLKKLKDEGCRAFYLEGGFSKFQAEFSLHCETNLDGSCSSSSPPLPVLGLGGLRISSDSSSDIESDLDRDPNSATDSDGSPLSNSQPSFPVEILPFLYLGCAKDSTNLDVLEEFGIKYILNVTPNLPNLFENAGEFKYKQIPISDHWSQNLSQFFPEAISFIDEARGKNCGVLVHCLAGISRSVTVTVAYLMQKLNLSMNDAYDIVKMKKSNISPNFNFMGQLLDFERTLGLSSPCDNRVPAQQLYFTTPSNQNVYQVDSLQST
For assay [6], the target named is Voltage-gated potassium channel subunit beta-2 (Rattus norvegicus) (UniProt P62483). Nature of the assay: inhibitors of rat Kvbeta2 reductase activity – biochemical, NADPH fluorescence, primary screen (AID 622;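 active = fluorescence slope higher than the sample average by over 3 SD, cut at about -0.22 in these data, passing the limit was not always enough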;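 note: slope of raw intensity against log time taken from 70 to 1610 s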). The following applies: recombinant KvBeta, 4-cyanobenzaldehyde reduction, at 10 µM, stronger effect = higher value.
Chain of Voltage-gated potassium channel subunit beta-2 (Rattus norvegicus) (P62483 whole entry, looked up): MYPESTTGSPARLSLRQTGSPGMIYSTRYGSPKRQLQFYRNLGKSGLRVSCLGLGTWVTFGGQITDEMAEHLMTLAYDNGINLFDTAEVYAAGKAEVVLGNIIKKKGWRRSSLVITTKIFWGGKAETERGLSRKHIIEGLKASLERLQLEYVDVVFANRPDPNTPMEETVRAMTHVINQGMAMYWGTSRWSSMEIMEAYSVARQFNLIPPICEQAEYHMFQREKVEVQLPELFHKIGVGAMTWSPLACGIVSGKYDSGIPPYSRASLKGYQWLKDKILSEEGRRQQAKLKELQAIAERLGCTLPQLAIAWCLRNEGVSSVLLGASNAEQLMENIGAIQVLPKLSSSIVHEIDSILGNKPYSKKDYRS
Assay [7] shares this target. Kind of assay: enhancers of rat Kvbeta2 NADPH turnover – biochemical, NADPH fluorescence, primary screen (AID 623;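 active = NADPH fluorescence slope more negative than the mean of all samples by about 3 SD, 99.7% confidence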;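 note: fluorescence intensity change per second fitted from 20 to 320 s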). The following applies: Recombinant KvBeta, NADPH fluorescence decrease slope, 10 min; at 10 µM; stronger effect = lower value.
For assay [8], the target named is Alpha-2C adrenergic receptor (Homo sapiens) (UniProt P18825). Nature of the assay: compounds altering alpha2C-coupled GIRK flux – cell-based, HEK293 alpha2C/GIRK1/2, thallium flux, primary screen (AID 624;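 active = fluorescence slope after compound addition differing from the mean of all screened samples at 99.7% confidence, in either direction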;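 note: slope of fluorescence ratio to pre-addition baseline per second over 15 to 24 s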). The note with it: thallium flux BTC fluorescence, at 10 µM, actives lie on both sides.
Chain of Alpha-2C adrenergic receptor (Homo sapiens) (P18825 whole entry, looked up): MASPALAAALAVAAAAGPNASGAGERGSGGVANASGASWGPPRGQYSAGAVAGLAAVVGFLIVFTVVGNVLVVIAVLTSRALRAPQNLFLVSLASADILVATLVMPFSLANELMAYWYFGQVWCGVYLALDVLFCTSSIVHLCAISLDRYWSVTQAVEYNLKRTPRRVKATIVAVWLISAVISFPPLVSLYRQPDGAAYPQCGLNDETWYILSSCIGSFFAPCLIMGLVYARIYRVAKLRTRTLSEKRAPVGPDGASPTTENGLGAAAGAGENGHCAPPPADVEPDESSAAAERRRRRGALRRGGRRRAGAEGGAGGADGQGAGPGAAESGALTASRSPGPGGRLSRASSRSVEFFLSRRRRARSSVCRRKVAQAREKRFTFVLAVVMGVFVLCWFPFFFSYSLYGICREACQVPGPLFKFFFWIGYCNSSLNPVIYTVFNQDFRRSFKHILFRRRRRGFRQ
A short description of assay [9]: inhibitors of larval lipid processing in zebrafish, primary screen, whole organism, PED6 fluorescence, gall bladder and intestine (AID 686;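 active = a full or partial loss of lipid-probe fluorescence in the fish gall bladder, intestine or both, judged by eye; inactive = no fluorescence loss, or compound toxic to the fish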;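 note: larvae 5 to 7 days old with five fish per well; signal comes from phospholipase A2 cleavage of quenched PED6 carried via bile; overnight exposure to compound and PED6 before scoring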). The note with it: Zebrafish larvae PED6 lipid processing, fluorescence scoring; screened at 20 µM (by protocol).
A short description of assay [10]: loss of swimming-algae plug formation – whole organism, Chlamydomonas reinhardtii, WT vs cilia-less mutant, absorbance, 96-well, primary screen (AID 463189).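 Note: 0% = wild type cc124 cells in DMSO and 100% = ciliumless bld1 mutant cells.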 The following applies: Chlamydomonas reinhardtii gravitaxis, OD600 absorbance, 2 days; at 10 µM; stronger effect = higher value.
Assay [11] can be described thus: blockers of RIG-like receptor reporter activation – cell-based, Sendai virus stimulus, luciferase, 10K MLSCN set, TLR/RLR signaling modifier project, primary screen (AID 602276;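 active = inhibition at or above 50% at 10 µM; inactive = inhibition below 50%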;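 note: firefly luciferase from ISG56 promoter only with Renilla not read in this screen; 0% = Sendai virus plus DMSO and 100% = medium plus DMSO without virus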). The note with it: HEK293 RL24 IRF3 luciferase reporter, at 10 µM, stronger effect = higher value.
Assay [12] is described as follows: TLR3 IRF3 reporter activation blockers – cell-based, poly I:C stimulus, luciferase, 10K MLSCN set, primary screen (AID 602277;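 active = inhibition of the reporter signal at or above 50%; inactive = inhibition below 50%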). The note with it: HEK293-TLR3 RL24 IRF3 luciferase reporter, at 10 µM, stronger effect = higher value. (A reporter such as luciferase makes a cellular process visible.)
Where [13] appears, read: measured here: cell density z-score.
[14] abbreviates: measured here: nuclear c-Myc green intensity z-score.
[15] abbreviates: measured here: nuclear pErk red intensity z-score, stronger effect = higher value.

Structures are written as SMILES. Values joined by “and” are separate entries in the source; they are usually repeats but may differ in a detail not shown here. Identical values can stand only once. More than one record can exist for a structure, and the calls need not agree. Active and inactive are the calls of the source.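 Rule for the calls, unless noted: active = inhibition at or above 50% relative to wild type and mutant plate controls; inactive = inhibition below 50%.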

What is called inhibition is the change of the read-out against control, counted positive when it falls. Turning to `O=C(CSc1nnc(-c2ccco2)c(-c2ccco2)n1)Nc1ccccc1`, in [1], the cell count stood at 582. Besides, the inhibition is -9.5% (inactive) in assay [1]; -30.7% (inactive) in [3]; 1.6e-07% (inactive) in assay [5]; 17.3% (inactive) in assay [10]; -13.8% (inactive) in assay [11]; 6.55% (inactive) in assay [12]. Also, the inhibition of aggregation in [2] was -9.2% (inactive). Also, the values for the nuclei count in [2] and in assay [3] were 100% and 123%, respectively. The z-score in assay [4] (setting [13]) was 0.318; in assay [4] (setting [14]), -1.08; in [4] (setting [15]) it was 1.26. The fluorescence slope in assay [6] was -0.358 (inactive). For the same compound, the NADPH fluorescence slope in assay [7] was -1.6e-05 (inactive). Also, the slope in assay [8] is 0.00359 (inactive). Further, the compound was classed as inactive in assay [9].

On to `CN1[C@@H](CC(=O)c2ccccc2)CCC[C@H]1C[C@H](O)c1ccccc1`, for which the cell count in assay [1] stood at 617. For the same compound, the inhibition was -3.2% (inactive) in [1]; -81.3% (inactive) in [3]; 21.2% (inactive) in assay [5]; 1.79% (inactive) and -5.55% (inactive) in assay [10]; 8% (inactive) in assay [11]; 31.3% (inactive) in [12]. For the same compound, the inhibition of aggregation in assay [2] was -2.2% (inactive). Besides, the nuclei count was found to be 96.2% in [2] and 120% in assay [3]. Also, the z-score in assay [4] (setting [13]) is -0.242; in assay [4] (setting [14]) it was -0.85; in assay [4] (setting [15]) it was 0.339. For the same compound, in [6], the fluorescence slope was -0.436 (inactive). Also, the NADPH fluorescence slope in assay [7] was -0.000135 (inactive). For the same compound, the slope in assay [8] is 0.00528 (inactive). For the same compound, the call in [9] was inactive.

Consider `OCCNC1=NCCN1`, for which, in [1], the cell count was 552. Moreover, the inhibition was -6.3% (inactive) in assay [1]; -4.8% (inactive) in assay [3]; -3.98% (inactive) in [5]; -5.29% (inactive) in assay [10]; 17.3% (inactive) in [11]; 20.3% (inactive) in [12]. Also, the inhibition of aggregation in [2] is 28.8% (active). Moreover, the nuclei count in assay [2] was determined as 104%; in assay [3] it was 146%. In addition, the z-score in [4] (setting [13]) was -0.706; in assay [4] (setting [14]), -1.05; in [4] (setting [15]), 0.931. Besides, in assay [6], the fluorescence slope is -0.523 (inactive). Besides, the NADPH fluorescence slope in [7] is -7.4e-05 (inactive). The slope in assay [8] is 0.00539 (inactive). The result in [9] was inactive.

With `CCOC(=O)C1=C(C)N=C2SC(C)C(=O)N2C1c1cccc(F)c1` (stereo not given), the cell count in [1] was found to be 400. The inhibition in assay [1] was -2.2% (inactive); in assay [3], -10.3% (inactive); in assay [5], 5.42% (inactive); in assay [10], -0.443% (inactive); in [11], 25.4% (inactive); in assay [12] it was 20.1% (inactive). Also, the inhibition of aggregation in assay [2] is 9.9% (inactive). The results for the nuclei count in assay [2] and in assay [3] were 102% and 139%, respectively. For the same compound, the z-score in assay [4] (setting [13]) was -0.692; in assay [4] (setting [14]), 0.668; in [4] (setting [15]) it was 0.0738. Also, the fluorescence slope in assay [6] was -0.448 (inactive). In assay [7], the NADPH fluorescence slope was -0.000135 (inactive). Besides, the slope in assay [8] is 0.00424 (inactive). Moreover, in [9], the outcome was inactive.

In the case of `COc1ccc2nc(S(=O)Cc3ncc(C)c(OC)c3C)[nH]c2c1` (stereo not given), in [1], the cell count is 542. In addition, the inhibition was 1.6% (inactive) in [1]; -24.2% (inactive) in [3]; 25.7% (inactive) in [5]; 27% (inactive) in assay [10]; -9.53% (inactive) in assay [11]; -10.5% (inactive) in [12]. In assay [2], the inhibition of aggregation was 2.2% (inactive). Further, the nuclei count in [2] was 97.5%; in assay [3] it was 108%. Besides, the z-score in assay [4] (setting [13]) is 0.164; in [4] (setting [14]), 1.22; in assay [4] (setting [15]), -0.909. Besides, in assay [6], the fluorescence slope was -0.449 (inactive). Further, the NADPH fluorescence slope in assay [7] was -7.2e-06 (inactive). In addition, in assay [8], the slope was 0.00367 (inactive). Besides, in assay [9], the compound was called inactive.

As to `CN(C)CCCN1c2ccccc2CCc2ccc(Cl)cc21`, the cell count in assay [1] was determined as 621. In addition, the inhibition in assay [1] was -7.8% (inactive); in assay [3], -129% (inactive); in assay [5] it was 7.39% (inactive); in [10], 16.7% (inactive) and 70.6% (active); in [11], 14.9% (inactive); in assay [12] it was 13.5% (inactive). Moreover, the inhibition of aggregation in assay [2] was -25.6% (inactive). In addition, the nuclei count in assay [2] worked out at 113%; in assay [3], 124%. The figures for the z-score in [4] (setting [13]), in assay [4] (setting [14]) and in assay [4] (setting [15]) were -0.576, 1.08 and 1.97, respectively. Besides, the fluorescence slope in assay [6] is -0.41 (inactive). In addition, the NADPH fluorescence slope in assay [7] was 3.7e-05 (inactive). In addition, in [8], the slope was 0.00326 (inactive). Moreover, the outcome in assay [9] is “active; weak signal in gallbladder and intestine”.

On to `CCCc1c(OCCCCc2nn[nH]n2)ccc(C(C)=O)c1O`, for which, in assay [1], the cell count worked out at 599. Besides, the inhibition was -11.6% (inactive) in assay [1]; -37.8% (inactive) in assay [3]; 9.37% (inactive) in [5]; -12.8% (inactive) in [10]; 15.4% (inactive) in [11]; 34.3% (inactive) in [12]. For the same compound, the inhibition of aggregation in assay [2] was -9.3% (inactive). The nuclei count came out at 95.3% in assay [2] and 129% in assay [3]. Further, the z-score in assay [4] (setting [13]) was 0.961; in assay [4] (setting [14]), 0.408; in assay [4] (setting [15]) it was -0.601. The fluorescence slope in [6] was -0.458 (inactive). Also, in assay [7], the NADPH fluorescence slope was -4e-05 (inactive). Moreover, the slope in assay [8] was 0.00468 (inactive). Also, the result in assay [9] was inactive.

Take `CC1(C)CC(=O)C2=C(C1)N(CC1CCCO1)C(=O)C2(O)C(F)(F)F` (stereo not given): the cell count in assay [1] stood at 503. The inhibition was 6.9% (inactive) in [1]; -123% (inactive) in [3]; 1.75% (inactive) in assay [5]; 29.7% (inactive) in [10]; -0.648% (inactive) in assay [11]; 98% (active) in [12]. Besides, the inhibition of aggregation in assay [2] is -2.8% (inactive). For the same compound, the results for the nuclei count in assay [2] and in assay [3] were 108% and 123%, respectively. In addition, the z-score in [4] (setting [13]) is -0.368; in assay [4] (setting [14]), 0.41; in assay [4] (setting [15]), -0.669. Besides, in assay [6], the fluorescence slope was -0.492 (inactive). The NADPH fluorescence slope in [7] was -1.2e-05 (inactive). Also, the slope in assay [8] was 0.00532 (inactive). In addition, the result in assay [9] was inactive.

As to `O=C(CCNNC(=O)c1ccncc1)NCc1ccccc1`, the cell count in assay [1] is 595. Further, the inhibition in [1] is 2.2% (inactive); in assay [3], -81.8% (inactive); in assay [5], 8% (inactive); in assay [10], 4.6% (inactive) and 1.15% (inactive); in [11] it was -7.31% (inactive); in [12] it was 21.4% (inactive). Also, the inhibition of aggregation in [2] is -4.6% (inactive). Also, the results for the nuclei count in assay [2] and in assay [3] were 104% and 117%, respectively. In addition, the z-score is -1.05 in [4] (setting [13]), -0.737 in [4] (setting [14]) and 0.12 in assay [4] (setting [15]). For the same compound, in assay [6], the fluorescence slope is -0.485 (inactive). In addition, in assay [7], the NADPH fluorescence slope was -7.6e-05 (inactive). Moreover, the slope in [8] is 0.00448 (inactive). The outcome in [9] was inactive.

Regarding `CCCC(=O)O[C@]1(C(=O)CCl)[C@@H](C)C[C@H]2[C@@H]3CCC4=CC(=O)C=C[C@]4(C)[C@@]3(F)C(=O)C[C@@]21C`, the cell count in [1] was 614. In addition, the inhibition in [1] is -3.2% (inactive); in assay [3], -61.7% (inactive); in assay [5], 19.2% (inactive); in assay [10], 47.7% (inactive); in assay [11], -12.4% (inactive); in assay [12], -5.01% (inactive). Besides, the inhibition of aggregation in assay [2] was -2.9% (inactive). Also, the nuclei count in [2] amounted to 63.4%; in [3] it was 120%. Besides, the z-score in assay [4] (setting [13]) is 0.0825; in assay [4] (setting [14]), 0.587; in assay [4] (setting [15]) it was -0.866. Also, in [6], the fluorescence slope was -0.535 (inactive). In assay [7], the NADPH fluorescence slope was -7e-05 (inactive). Also, the slope in [8] is 0.00401 (inactive). Moreover, the compound was classed as inactive in assay [9].
